Screens: PubChem BioAssay, National Center for Advancing Translational Sciences (NCATS)
RE007 growth inh = qHTS Assay for Inhibitors of the HIV-1 protein Vpr. S. pombe RE007 Vpr strain, BacTiter-Glo ATP luminescence, 24 h. Potency, µM (doses to about 92.2 µM), without a hit: top-dose activity change, negative = less growth, actives largely listed as inhibitors. 0.21% of 360,000 active; active = well fitted falling curve with a large enough effect; inconclusive = small, poorly fitted or top-dose-only effect; inactive = no such curve, though single readings can be large or run the other way; also: potency is read from the fitted curve at half-maximal effect; % is scaled to controls: 0 for no effect and ±100 for the full control effect; nearly all actives have a fitted effect of over 50% in size
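Fission yeast RE007 carrying one integrated HIV-1 vpr copy, seeded at OD 0.01 in PMG+AL medium with 23 nL pinned compound. Grown 24 h at 30 degrees; viability read by BacTiter-Glo luminescence after 5 min.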
LmPK inh = qHTS Assay for Inhibitors of Leishmania Mexicana Pyruvate Kinase (LmPK); Q27686; Potency, µM (highest dose often 57.5 µM), without a hit: at the highest dose activity change, negative = inhibition, hits mostly inhibitors; purified LmPK, Kinase-Glo ATP luminescence, 1 h; 0.37% of 290,000 active; also: potency is read from the fitted curve at half-maximal effect; % is scaled to controls: 0 for no effect and ±100 for the full control effect
Target sequence (Q27686 whole entry, looked up): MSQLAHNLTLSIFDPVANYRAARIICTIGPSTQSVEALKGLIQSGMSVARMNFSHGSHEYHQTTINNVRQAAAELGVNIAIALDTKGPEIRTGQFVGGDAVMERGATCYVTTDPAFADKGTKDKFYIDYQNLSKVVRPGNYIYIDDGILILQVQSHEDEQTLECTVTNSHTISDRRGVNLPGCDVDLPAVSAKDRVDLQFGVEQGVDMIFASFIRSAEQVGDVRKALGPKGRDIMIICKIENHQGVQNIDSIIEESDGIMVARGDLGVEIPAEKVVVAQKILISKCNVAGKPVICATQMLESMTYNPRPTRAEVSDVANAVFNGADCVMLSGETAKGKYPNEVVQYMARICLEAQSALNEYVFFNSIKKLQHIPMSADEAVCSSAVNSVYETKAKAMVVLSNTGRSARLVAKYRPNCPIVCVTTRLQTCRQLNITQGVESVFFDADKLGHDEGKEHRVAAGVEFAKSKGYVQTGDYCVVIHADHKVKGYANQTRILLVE
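Pyruvate kinase activity monitored as ATP production (luciferase luminescence). Conditions: 0.1 nM enzyme, 0.5 mM PEP, 0.1 mM ADP, 1 h, RT; normalized against uninhibited and no-enzyme wells.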
CHX counter = Cycloheximide Counterscreen for Small Molecule Inhibitors of Shiga Toxin; 12% of 300,000 active; cell reporter, cycloheximide protein synthesis inhibition counterscreen; AID 2314, 2010; max response, %; in the data active = max response mostly above about 13%, no sharp cut-off; inactive = mostly below about 14%; also: read at 38.3 µM for the half of the compounds with a filed dose; 0% is about no effect
Shiga toxin inh = A qHTS for Small Molecule Inhibitors of Shiga Toxin; inhibition, % at 38.7 µM; 9.2% of 290,000 active; Vero cells, Shiga toxin protein synthesis inhibition reporter; AID 2315, 2010; in the data active = inhibition mostly above about 28%, no sharp cut-off; inactive = mostly below about 43%; also: 0% is about no effect
Giardia FBPA inh = qHTS Assay for Inhibitors of Fructose-1,6-bisphosphate Aldolase from Giardia Lamblia; A8B2U2; purified Giardia FBPA; Potency, µM (series often up to 59.6 µM), without a hit: at the highest dose activity, negative = inhibition, actives largely listed as inhibitors; 0.71% of 290,000 active; also: potency is read from the fitted curve at half-maximal effect; % is scaled to controls: 0 for no effect and ±100 for the full control effect; nearly all actives have a fitted effect of over 55% in size
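40 nM FBPA preincubated 10 min at RT with compound (up to 57.5 uM final), then substrate plus GAPDH/TPI/NAD/arsenate coupling and diaphorase/resazurin added. Fluorescence read after 20 min at RT, 525/598 nm.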
Tb PYK inh = qHTS of Trypanosoma Brucei Inhibitors; TbPYK enzyme, Kinase-Glo Plus ATP luminescence, 45 min; Potency, µM (series often up to 76.8 µM), for inactives: at the top dose activity, negative = inhibition, usual class: inhibitors; 0.12% of 410,000 active; AID 624173, 2012; also: potency is read from the fitted curve at half-maximal effect; % is scaled to controls: 0 for no effect and ±100 for the full control effect; nearly all actives have a fitted effect of over 50% in size
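Assay buffer: 50 mM TEA pH 7.2, 100 mM KCl, 10 mM MgCl2, 0.05% BSA, 0.01% Tween-20. Pyruvate kinase from T. brucei plus substrate met compound, then ADP (130 uM final). Luminescence was read post 45 min RT.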
* marks the source's active call; other numbers are inactive results; i = inactive; ? = inconclusive; / = no result given; [ ] = remark or other dose. This excerpt belongs to a sample that is enriched for hits. Unless noted, calls follow the shape of the dose curve; as a rule, active = well fitted curve in the direction sought with a large enough effect; inconclusive = small, poorly fitted or top-dose-only effect, or another doubt; inactive = no such curve, though single readings can be large; an effect the other way counts as inactive or inconclusive.

SMILES	RE007 growth inh	LmPK inh	CHX counter	Shiga toxin inh	Giardia FBPA inh	Tb PYK inh
Cc1cc(=O)[nH]c2nnc(SCc3ccccc3F)n12	/	/	/	/	/	-9.5%
CN(C(=O)Nc1cn(C)c(=O)c2ccccc12)c1ccccc1	/	/	/	/	/	0.7%
CC1(C)C2CC[C@]1(C)[C@@H](O)C2	/	/	/	/	/	1.9%
COc1cc(/C=C\C(=O)N2CCC=CC2=O)cc(OC)c1OC	/	/	/	/	2.9%[21.7 µM]	/
CCOC(=O)c1cccc(-c2c(-c3ccccc3)ncc3cc(OC)c(OC)cc23)c1	8.8%	/	/	/	/	-22.8%
COc1ccc(CNC(=O)Nc2cn(CC(C)C)c(=O)c3ccccc23)cc1	/	/	/	/	/	2.2%
Cc1ccc(-n2c(CNCc3ccc(F)cc3)nc3ccccc3c2=O)cc1	-21.9%	-0.9%	15.4*	13.6	-22.1%	-17.1%
CCCCNC(=O)CSc1nc(N)c(C(=O)Nc2ccc(OC)cc2)s1	15.5%	-6.0%	29.7*	27.8*	3.1%	-2.7%
Cc1cc(C)cc(OCCOCCn2c(-c3ccc(Cl)cc3)nc3ccccc3c2=O)c1	/	/	/	/	/	3.5%
CC(C)OC(=O)/C(=C/c1ccc2c(c1)c1ccccc1n2C)NC(=O)c1ccccc1	-3.8%	-1.4%	20.2*	53.0*	-0.7%	2.1%
O=C(CCl)c1ccc(Oc2ccc(C(=O)CCl)cc2)cc1	/	/	/	/	/	-15.3%
COc1ccc(C2CC(c3ccccc3)=NN2c2ccc(/C=N/NC(=O)c3ccncc3)cc2)cc1 (configuration not stated)	-24.7%	-2.2%	13.9*	28.0*	-0.3%	-10.2%
Cc1ccc(C)c(NC(=S)NNC(=O)c2cc3c(s2)CCC(C)C3)c1 (configuration not stated)	25.1%	2.6%	-0.5	-7.6	7.5%	-7.3%
CN(C)CCCNc1oc(-c2ccc(Cl)cc2)nc1C#N	4.1%	0.1%	13.1	27.1	-1.5%	-4.7%
Cc1cccc(-n2cc(-c3ccc([N+](=O)[O-])cc3)[nH]c2=S)c1	2.0%	-7.2%	24.1*	104.7*	11.7%	-18.7%
COc1ccc(CNC(=O)c2ccc3c(c2)N(C)C(=O)C2CCCCN32)cc1OC (configuration not stated)	/	/	/	/	/	3.0%
CCN1CCN(c2nc(N)c([N+](=O)[O-])c(Nc3ccc(C)c(C)c3)n2)CC1	-9.7%	-1.3%	-5.3	-11.8	3.2%	1.5%
CCO[C@H](c1cc(OC)cc([N+](=O)[O-])c1OC)[C@H](C)/C=C\CC(=O)OC	/	/	/	/	2.3%[12.9 µM]	/
Cc1ccc(S(=O)(=O)NCCc2nnc3ccc(SCc4ccc(F)cc4)nn23)cc1	/	/	/	/	/	0.5%
COC(=O)CC1[C@@]2(C)C[C@]34OC5(C)OC6(C7CC(=O)OC(c8ccoc8)[C@]7(C)CCC6(O5)[C@]13C)C(OC(C)=O)[C@]4(OC(C)=O)C2OC(C)=O (some centres not stated)	/	/	/	/	-0.1%	/
Oc1cccc2ccc(/C=C/c3c(F)cccc3Cl)nc12	-24.2%	?	52.9*	157.7*	-11.9%	-10.6%
COC(=O)c1ccc(NC(=O)CCc2c(C)nn(-c3ccc(N4CCOCC4)nn3)c2C)cc1	/	/	/	/	/	1.6%
CC1CCc2c(sc3nnn(Cc4ccccc4)c(=O)c23)C1 (configuration not stated)	/	/	/	/	/	-8.5%
O=C(NC(=S)Nc1cccc2c(O)cccc12)c1ccccc1[N+](=O)[O-]	2.2%	1.1%	11.8	18.0	-20.6%	-2.7%
CC(C)c1ccc(-c2cc(C(=O)NN3CCN(C)CC3)c3ccccc3n2)cc1	5.6%	1.9%	35.2*	82.2*	1.7%	-5.5%
SMILES	RE007 growth inh	LmPK inh	CHX counter	Shiga toxin inh	Giardia FBPA inh	Tb PYK inh
COc1cc(/C=N/NC(=O)C(=O)N2CCCCCC2)ccc1O	5.5%	-7.6%	0.9	-16.9	/	1.1%
CCCOc1ccc(NC(=O)CC2C(=O)N(c3ccc(OC)cc3)C(=O)N2CCc2ccncc2)cc1 (configuration not stated)	/	/	/	/	/	4.1%
Cc1ccc(C)c(N=Nc2ccc(O)c3ncccc23)c1	8.0%	-0.3%	42.9*	151.0*	-1.3%	-1.9%
COC(=O)c1sc(N2C(=O)c3oc4cc(C)c(C)cc4c(=O)c3C2c2ccccc2F)nc1C (configuration not stated)	/	/	/	/	/	-0.9%
Cc1ccc2[nH]c3ccccc3c(=O)c2c1	-22.0%	-4.2%	28.0*	48.5*	11.8%	-0.1%
CC(=O)N(/N=C/c1cccc(C)c1)c1nc(-c2ccc(Br)cc2)cs1	29.2%	5.1%	-2.8	11.8	6.0%	2.1%
Cc1cc(C)c(C#N)c(SCc2nnc(-c3ccccc3[N+](=O)[O-])o2)n1	18.3%	0.2%	46.8*	70.2*	-2.8%	-5.5%
O=C(N/N=C/c1ccc(N2CCOCC2)cc1)c1ccccn1	0.3%	?	26.9*	51.4*	-9.9%	-34.8%
CCCCCCOc1ccc(CN2CCN(C)CC2)cc1	1.5%	-1.6%	41.2*	134.3*	-11.6%	-0.4%
CCOC(=O)c1ccc(NC(=O)Cn2nnc3ccccc32)cc1	5.0%	-0.2%	32.2*	91.8*	4.6%	-0.6%
COC(=O)/C(=C\C(=O)c1ccccc1)Nc1cccc(C(F)(F)F)c1	2.2%	-4.7%	44.3*	98.0*	-18.0%	0.0%
COC(=O)[C@@]1(Cc2ccc(OC)cc2)[C@H]2c3cc(C(=O)N(C)C)n(CCc4ccc(O)c(OC)c4)c3C[C@H]2CN1C(=O)c1ccccc1	/	/	/	/	-0.1%	/
CCOC(=O)c1ccc(NC(=O)CN(c2ccc(C)cc2)S(=O)(=O)c2c(C)noc2C)cc1	/	/	/	/	/	3.1%
O=C(Nc1nnc(-c2ccccc2)o1)C1CCCCC1	-2.8%	5.5%	-3.3	12.2	4.2%	-0.3%
CN1CCN(c2ccnc(-c3ccccc3C(F)(F)F)n2)CC1	/	/	/	/	-7.9%	/
Cc1cc(C)c(NC(=O)COC(=O)C2=COCCO2)c(C)c1	0.6%	/	/	/	/	-6.4%
Cc1ccc2oc(C(=O)NCC(c3ccco3)N(C)C)c(C)c2c1 (configuration not stated)	-5.1%	9.0%	40.7*	74.9*	6.8%	-7.5%
C(=N\Nc1nccc(-c2cccnc2)n1)/c1ccccc1	-14.9%	-29.7%	55.7*	88.6*	0.2%	-23.1%
CC12C=CC(=O)C=C1CCC1C2C(O)CC2(C)C1CCC2(O)C(=O)COC(=O)CCC(=O)O (configuration not stated)	/	/	/	/	/	-5.7%
O=C(O)c1cccc(Cn2c(Cl)c(/C=N/NC(=O)c3ccco3)sc2=O)c1	-13.7%	-0.8%	33.4*	26.8*	-14.4%	-12.5%
CC(=O)N(C1=C(Cl)C(=O)c2ccccc2C1=O)C1CCCCC1	6.31µM*	2.82µM*	0.3	-5.9	1.58µM*	0.891µM*
CCN(CC)C(=O)COc1ccc(-c2ccccc2)cc1	?	-10.2%	30.7*	51.6	5.0%	-3.3%
O=C(Nc1ccc([N+](=O)[O-])cc1)c1cccc([N+](=O)[O-])c1	3.5%	/	/	/	/	3.7%
